PBM binding z-score data for 39 sequences are collected here from the supplement of paper PMC6555819.

The test system of the first experiment is RXRa DBDmut IVT, anti-RXR (DBD mutation: RXRa K156A/R161A, NR concentration 90 nM). The experiment is described as follows: PBM binding z-score (relative to random genomic background probes); higher = stronger binding; sequences stand for … in GC…GCGATTGACAGCGTAGAATGAAGG
An outline of the steps:
(§1)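 Ligand-free nuclear receptor dimers were applied to custom Agilent 4×180K protein-binding microarrays whose double-stranded probes carried direct-repeat seeds, single-nucleotide variants, half-site ablations and random human genomic background sequences in 34-nt variable regions. Incubation lasted 1 h. Binding z-scores were computed against the random background probes from regression-normalized fluorescence.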
CTATGTAGTTTAAGGGGGTCATTCAGTTTGAAAG gave a PBM binding z-score of 3.27.

On to GTACCAAGGTGAATAGGTCGTTGATGAGTAGGCG, for which the PBM binding z-score was 0.0133.

In the case of ATGGAAAGGTCGTGAGGTGAGTATACAGAAAGGC, the PBM binding z-score was 1.52.

AGAATGAGGTTACCAGAGATCAGGGAAACGCTTG gave a PBM binding z-score of 1.1.

CAAAGTAGGTCACGAAAGGTCAAAGTCGAATGAC displayed a PBM binding z-score of 2.36.

Sequence TCGAGTAGGTTACGGGGGCCTTCAGGGATGAAGA registered a PBM binding z-score of 0.49.

CCGAGTAGGTTCCGAGGGGGCATTCAGTGCGAAT yielded a PBM binding z-score of 1.42.

AGAATGAGGTTAAGATTAGGGAAACAGAATACAT yielded a PBM binding z-score of 1.13.

As to ATATGTATGTTAGGGTCATTCAGAAAGTAGGGAA, the PBM binding z-score was determined as 2.73.

In the case of ATATCTAGGTTAGGGTCATTCAGAAAGTAGGGAA, the PBM binding z-score turned out to be 2.56.

For CGAACTAGGTCACCAGGACAGTCAAGAGGTTGGA, the PBM binding z-score turned out to be 1.24.

In turn, CAAACTAGGTCACGAAAGGTCAAAATCGAATGAC came in with a PBM binding z-score of 2.25.

In turn, AGTCAGAGTTCATCTAGGTAACGTAAGATATGCT registered a PBM binding z-score of 4.9.

CAAAATAGGTCAAGGTCAAAGTCGGTTTGTGCCA registered a PBM binding z-score of 2.89.

For TCGCGTAGGTTACGGGGGCATTCAGGGATGAAGA, the PBM binding z-score amounted to 1.99.

The sequence CCTGCTAGGTCTATGGTCAGCTAAAGCAGCTCGC displayed a PBM binding z-score of 0.301.

With CCGAGTAGCTTACGAGGGGGCATTCAGTGCGAAT, the PBM binding z-score amounted to 1.5.

AGATTGAGGTTACCAAAGATCAGGGAAACGCTTG gave a PBM binding z-score of 1.36.

As to GGAACGAGCGCAAAGTTGATAGCATCTGTCGACG, the PBM binding z-score is -0.219.

As for TCTAGTTGGTCAAAGGTCAAACACTCGAAATGCG, the PBM binding z-score was 2.11.

Take CTATGTAGGTTAAGGGGGTCGTTCAGTTTGAAAG: the PBM binding z-score was determined as 1.7.

Turning to TATACAGGATCAAAGGCCAGAGTACGAATGTCGA, the PBM binding z-score is -0.32.

The sequence TAGCCTAGGTCATTCAGGGGCCAGTATGGAAAGC displayed a PBM binding z-score of 1.72.

CGAACTAGGTGACCAGGACAGTGAAGAGGTTGGA returned a PBM binding z-score of -0.229.

As for ACTTACGGGTCAACGAAGTTATAGCACGCGTATA, the PBM binding z-score was determined as 1.66.

For CAAACTAGGTCACGAGGTCAAAGTCCGCTTCCCG, the PBM binding z-score came to 3.1.

Consider AGCTCTAGGTAAAAGTTCAGTGAATCCCGAGGAT, for which the PBM binding z-score stood at 0.637.

Regarding CGAACTAGGTCAAAGGACACTGAAAGGCGACGTA, the PBM binding z-score worked out at 1.6.

In the case of TAGCCTAGGTCATAGGCCAGTATACCACGCGAAC, the PBM binding z-score came out at 0.7.

For the sequence CGAACTAGGCCACCAGGACAGTGAAGAGGTTGGA, the PBM binding z-score was -0.131.

ATATGTAGGTTAGGGTCATTCCGAAAGTAGGGAA showed a PBM binding z-score of 2.61.

For the sequence CGTCCAAGGGCAATGCTAGGTCAGTGAAAGCATT, the PBM binding z-score was found to be 0.887.

AGAATGGGGTTAAGATCAGGGAAACAGAATACAT yielded a PBM binding z-score of 1.99.

For CCGAGTAGGTTACGAGGGGGCACTCAGTGCGAAT, the PBM binding z-score was 0.868.

TTACCAAGGTAAAAGGTCGTTGATGCACGCCTTG yielded a PBM binding z-score of 0.317.

As for GCTTACGGGTCAAAGGTTATGGCATGAATAGAAT, the PBM binding z-score was determined as 2.31.

ACTCGGAGGACAAAGGTAAGAGCTACGCCAGTGA: the PBM binding z-score stood at 0.376.

Consider CAATCTAGGTCACAGAGGTCAAAGTCCGTGCGTA, for which the PBM binding z-score stood at 3.44.

For the sequence CGAACTAGGTCACCAGGACAGTGATGAGGTTGGA, the PBM binding z-score was 1.28.

A further experiment relates to RXRa homodimer (NR concentration 180 nM). The experiment is described as above. An outline of the steps:
as §1
Turning to CTATGTAGTTTAAGGGGGTCATTCAGTTTGAAAG, the PBM binding z-score was found to be 5.05.

In turn, GTACCAAGGTGAATAGGTCGTTGATGAGTAGGCG gave a PBM binding z-score of 1.92.

Sequence ATGGAAAGGTCGTGAGGTGAGTATACAGAAAGGC yielded a PBM binding z-score of 5.97.

AGAATGAGGTTACCAGAGATCAGGGAAACGCTTG gave a PBM binding z-score of 2.88.

CAAAGTAGGTCACGAAAGGTCAAAGTCGAATGAC came in with a PBM binding z-score of 8.62.

TCGAGTAGGTTACGGGGGCCTTCAGGGATGAAGA displayed a PBM binding z-score of 1.47.

CCGAGTAGGTTCCGAGGGGGCATTCAGTGCGAAT registered a PBM binding z-score of 1.12.

Consider AGAATGAGGTTAAGATTAGGGAAACAGAATACAT, for which the PBM binding z-score turned out to be 2.57.

In turn, ATATGTATGTTAGGGTCATTCAGAAAGTAGGGAA showed a PBM binding z-score of 4.9.

The sequence ATATCTAGGTTAGGGTCATTCAGAAAGTAGGGAA displayed a PBM binding z-score of 4.98.

CGAACTAGGTCACCAGGACAGTCAAGAGGTTGGA: the PBM binding z-score was found to be 3.33.

Consider CAAACTAGGTCACGAAAGGTCAAAATCGAATGAC, for which the PBM binding z-score is 8.44.

The sequence AGTCAGAGTTCATCTAGGTAACGTAAGATATGCT registered a PBM binding z-score of 4.73.

CAAAATAGGTCAAGGTCAAAGTCGGTTTGTGCCA showed a PBM binding z-score of 6.48.

TCGCGTAGGTTACGGGGGCATTCAGGGATGAAGA gave a PBM binding z-score of 3.08.

In the case of CCTGCTAGGTCTATGGTCAGCTAAAGCAGCTCGC, the PBM binding z-score is -0.345.

In the case of CCGAGTAGCTTACGAGGGGGCATTCAGTGCGAAT, the PBM binding z-score was 0.627.

AGATTGAGGTTACCAAAGATCAGGGAAACGCTTG gave a PBM binding z-score of 2.81.

GGAACGAGCGCAAAGTTGATAGCATCTGTCGACG displayed a PBM binding z-score of -0.2.

TCTAGTTGGTCAAAGGTCAAACACTCGAAATGCG: the PBM binding z-score turned out to be 8.23.

On to CTATGTAGGTTAAGGGGGTCGTTCAGTTTGAAAG, for which the PBM binding z-score came out at 2.93.

Regarding TATACAGGATCAAAGGCCAGAGTACGAATGTCGA, the PBM binding z-score was 0.857.

As to TAGCCTAGGTCATTCAGGGGCCAGTATGGAAAGC, the PBM binding z-score is 2.92.

On to CGAACTAGGTGACCAGGACAGTGAAGAGGTTGGA, for which the PBM binding z-score stood at 0.65.

With ACTTACGGGTCAACGAAGTTATAGCACGCGTATA, the PBM binding z-score is 5.31.

Sequence CAAACTAGGTCACGAGGTCAAAGTCCGCTTCCCG gave a PBM binding z-score of 7.59.

As to AGCTCTAGGTAAAAGTTCAGTGAATCCCGAGGAT, the PBM binding z-score is 1.46.

As for CGAACTAGGTCAAAGGACACTGAAAGGCGACGTA, the PBM binding z-score was determined as 3.12.

Sequence TAGCCTAGGTCATAGGCCAGTATACCACGCGAAC displayed a PBM binding z-score of 3.51.

CGAACTAGGCCACCAGGACAGTGAAGAGGTTGGA had a PBM binding z-score of -0.0253.

ATATGTAGGTTAGGGTCATTCCGAAAGTAGGGAA: the PBM binding z-score was determined as 5.22.

Take CGTCCAAGGGCAATGCTAGGTCAGTGAAAGCATT: the PBM binding z-score stood at 0.71.

Sequence AGAATGGGGTTAAGATCAGGGAAACAGAATACAT gave a PBM binding z-score of 4.56.

In turn, CCGAGTAGGTTACGAGGGGGCACTCAGTGCGAAT showed a PBM binding z-score of 2.17.

Turning to TTACCAAGGTAAAAGGTCGTTGATGCACGCCTTG, the PBM binding z-score was 3.68.

GCTTACGGGTCAAAGGTTATGGCATGAATAGAAT returned a PBM binding z-score of 9.82.

As for ACTCGGAGGACAAAGGTAAGAGCTACGCCAGTGA, the PBM binding z-score came to 0.494.

Regarding CAATCTAGGTCACAGAGGTCAAAGTCCGTGCGTA, the PBM binding z-score was 8.19.

CGAACTAGGTCACCAGGACAGTGATGAGGTTGGA: the PBM binding z-score came out at 3.45.
